Test results: PubChem BioAssay AID1159580 (chemical genetic matrix, 2015)
Where “and” joins values, the source holds several entries; their conditions need not be identical. Identical values can stand only once. The campaign covered roughly 5,500 compounds. About 2,000 (36%) were called active. Inconclusive results (about 18%) are left out. Rule as the data show it: active = normalized growth mostly below about 0.91 (no sharp cut-off); inconclusive = no clear call, values can overlap the other calls; inactive = mostly above about 0.92. The list shows a part of the results.

Experiment: chemical genetic growth profiling, strain panel (AID 1159580);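 also: tested at 20 µM; growth read once vehicle control cultures reached saturation at 30 °C; 1 = growth at the plate median or of vehicle wells; lower values mean less growth of the strain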
Settings: S. cerevisiae deletion strains, growth OD

Measured: normalized growth

COCCOC(=O)C1=C(C)NC(C)=C(C(=O)OC(C)C)C1c1cccc([N+](=O)[O-])c1 (stereo not given)
inactive: locus YAL013W, strain DEP1, stronger effect = lower value 1.01 | locus YAL021C, strain ccr4, stronger effect = lower value 1.04 | locus YAL026C, strain drs2, stronger effect = lower value 1.02 | locus YAL030W, strain snc1, stronger effect = lower value 1.02 | locus YAL040C, strain CLN3, stronger effect = lower value 1 | locus YBL061C, strain skt5, stronger effect = lower value 1.02 | locus YBR009C, strain hhf1, stronger effect = lower value 0.988 | locus YBR021W, strain FUR4, stronger effect = lower value 1.01 | locus YBR023C, strain chs3, stronger effect = lower value 1.02 | locus YBR171W, strain sec66, stronger effect = lower value 1.02 | locus YBR229C, strain ROT2, stronger effect = lower value 0.999 | locus YBR231C, strain swc5, stronger effect = lower value 0.996 | locus YBR279W, strain paf1, stronger effect = lower value 0.992 | locus YCL011C, strain gbp2, stronger effect = lower value 1.02 | locus YCL016C, strain dcc1, stronger effect = lower value 1.01 | locus YCL029C, strain bik1, stronger effect = lower value 1.02 | locus YCL061C, strain MRC1 (second series), stronger effect = lower value 1.01 | locus YCL069W, strain vba3, stronger effect = lower value 1.02 | locus YCR088W, strain abp1, stronger effect = lower value 1.01 | locus YDL005C, strain med2, stronger effect = lower value 1.01 | locus YDL035C, strain GPR1, stronger effect = lower value 1.01 | locus YDL040C, strain nat1, stronger effect = lower value 0.999 | locus YDL074C, strain BRE1, stronger effect = lower value 0.996 | locus YDL101C, strain DUN1, stronger effect = lower value 1.01 | locus YDL134C, strain PPH21, stronger effect = lower value 1.01 | locus YDL185W, strain tfp1, stronger effect = lower value 1.02 | locus YDL192W, strain arf1, stronger effect = lower value 1.02 | locus YDR001C, strain nth1, stronger effect = lower value 1.01 | locus YDR069C, strain doa4, stronger effect = lower value 0.982 | locus YDR101C, strain arx1, stronger effect = lower value 1.01 | locus YDR137W, strain rgp1, stronger effect = lower value 0.925 | locus YDR150W, strain NUM1, stronger effect = lower value 1.01 and 0.999 | locus YDR159W, strain sac3, stronger effect = lower value 0.967 | locus YDR162C, strain NBP2, stronger effect = lower value 0.992 | locus YDR195W, strain ref2 1.01 | locus YDR297W, strain sur2, stronger effect = lower value 1.01 | locus YDR318W, strain mcm21, stronger effect = lower value 1.01 | locus YDR334W, strain swr1, stronger effect = lower value 1 | locus YDR335W, strain msn5, stronger effect = lower value 1.01 | locus YDR363W, strain ESC2, stronger effect = lower value 1.01 | locus YDR388W, stronger effect = lower value 1.01 | locus YDR392W, strain spt3, stronger effect = lower value 0.977 | locus YDR502C, strain sam2, stronger effect = lower value 1 | locus YEL003W, strain gim4, stronger effect = lower value 1.01 | locus YEL037C, strain rad23, stronger effect = lower value 1.01 | locus YEL061C, strain CIN8 (second series), stronger effect = lower value 1 | locus YEL061C, strain CIN8, stronger effect = lower value 1 | locus YER002W, strain NOP16, stronger effect = lower value 0.993 | locus YER015W, strain faa2, stronger effect = lower value 1.01 | locus YER016W, strain bim1, stronger effect = lower value 0.989 | locus YER110C, stronger effect = lower value 1.02 | locus YER111C, strain swi4, stronger effect = lower value 1.02 | locus YER155C, strain BEM2 (second series), stronger effect = lower value 1.03 | locus YER155C, strain BEM2, stronger effect = lower value 1.02 | locus YER167W, strain BCK2, stronger effect = lower value 1.01 | locus YFR010W, strain ubp6, stronger effect = lower value 1.01 | locus YGL078C, strain dbp3, stronger effect = lower value 1.01 | locus YGL086W, strain mad1, stronger effect = lower value 0.992 | locus YGL167C, strain pmr1, stronger effect = lower value 1 | locus YGL173C, strain kem1, stronger effect = lower value 1.01 | locus YGL227W, strain vid30, stronger effect = lower value 1.03 | locus YGL240W, strain doc1, stronger effect = lower value 0.984 | locus YGL248W, strain PDE1, stronger effect = lower value 1 | locus YGL253W, strain hxk2, stronger effect = lower value 1.01 | locus YGR078C, strain PAC10, stronger effect = lower value 1 and 0.918 | locus YGR135W, strain pre9, stronger effect = lower value 0.997 | locus YGR229C, strain SMI1, stronger effect = lower value 1 | locus YGR252W, strain gcn5, stronger effect = lower value 0.961 | locus YHR013C, strain ard1, stronger effect = lower value 1.02 | locus YHR027C, strain rpn1, stronger effect = lower value 1.01 | locus YHR030C, strain SLT2, stronger effect = lower value 1.01 and 0.955 | locus YHR079C, strain IRE1 (second series), stronger effect = lower value 1 | locus YHR079C, strain IRE1, stronger effect = lower value 0.95 | locus YHR094C, strain hxt1, stronger effect = lower value 1.01 | locus YHR129C, strain ARP1, stronger effect = lower value 0.999 | locus YHR142W, strain chs7, stronger effect = lower value 1.04 | locus YHR200W, strain rpn10, stronger effect = lower value 1.02 | locus YIL066C, strain RNR3, stronger effect = lower value 1.01 | locus YIL073C, strain SPO22, stronger effect = lower value 1.04 | locus YIL125W, strain kgd1, stronger effect = lower value 1.01 | locus YIR030C, strain dcg1, stronger effect = lower value 1.01 | locus YJL092W, strain hpr5, stronger effect = lower value 1.02 | locus YJL095W, strain BCK1 (second series), stronger effect = lower value 1.02 | locus YJL095W, strain BCK1, stronger effect = lower value 1 and 0.972 | locus YJL115W, strain asf1, stronger effect = lower value 1.02 | locus YJL129C, strain trk1, stronger effect = lower value 0.987 | locus YJL134W, strain LCB3, stronger effect = lower value 1.01 | locus YJL154C, strain vps35, stronger effect = lower value 1 | locus YJL164C, strain tpk1, stronger effect = lower value 1.02 | locus YJL166W, strain qcr8, stronger effect = lower value 1.02 | locus YJL168C, strain set2, stronger effect = lower value 1.01 | locus YJL187C, strain SWE1 (second series), stronger effect = lower value 1 | locus YJL187C, strain SWE1, stronger effect = lower value 1.01 | locus YJR043C, strain POL32, stronger effect = lower value 0.999 | locus YJR066W, strain TOR1, stronger effect = lower value 0.946
